From PubChem BioAssay
KB-V1 MDR tox: KB-V1 MDR subline cytotoxicity; KB-V1 MDR cells viability, CellTiter-Glo, 72 h; Potency, µM (doses to about 46.1 µM), hits mostly cytotoxic; actives 3.4% (n = 400,000); note: potency is the fitted concentration of half-maximal effect; nearly all actives have a fitted effect of over 60% in size
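Following 72 h at 37 degrees C with compound, KB-V1 cell viability was read by CellTiter-Glo luminescence, medium being phenol-red-free DMEM plus 10% FBS; concentration-response parameters came from normalized, curve-fitted qHTS data.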
HT1080NT lethal: kills 2HG-producing HT-1080-NT fibrosarcoma cells; HT-1080-NT fibrosarcoma viability, CellTiter-Glo ATP luminescence, 48 h; Potency, µM (highest dose often 46.1 µM), without a hit: top-dose activity, negative = less viability, actives largely listed as cytotoxic; actives 1.6% (n = 360,000); AID 686970;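 note: NT is the 2HG producing partner of a matched IDH1 knockdown line; potency is the fitted concentration of half-maximal effect; 0% = DMSO-treated cells and -100% = media-only wells without cells; nearly all actives have a fitted effect of over 55% in size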
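Read-out is CellTiter-Glo luminescence after 10 minutes at room temperature, following 48 hours' compound treatment of HT-1080-NT cells (750 cells/well, RPMI, 5% FBS, 37 degrees C).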
KB-3-1 tox: KB-3-1 parental cell cytotoxicity. KB-3-1 viability, CellTiter-Glo ATP luminescence, 72 h. Potency, µM (series often up to 46.1 µM), hits mostly cytotoxic. actives 1.4% (n = 400,000); note: potency is the fitted concentration of half-maximal effect; nearly all actives have a fitted effect of over 60% in size
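Cytotoxicity measured as CellTiter-Glo luminescence after 72 h at 37 C. Compound titrations were pinned onto drug-naive KB-3-1 parental adenocarcinoma cells grown in DMEM with 10% FBS, and normalized data fitted to concentration-response curves.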
HT1080 IDH1KD tx: toxicity to HT-1080 IDH1 knockdown cells (counter line). HT-1080 IDH1 knockdown viability, ATP luminescence, 48 h. Potency, µM (doses to about 46.1 µM), for inactives: at the highest dose activity, negative = toxicity, usual class: cytotoxic. actives 2% (n = 360,000). AID 686971;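 note: potency is the fitted concentration of half-maximal effect; 0% = DMSO wells and -100% = cell-free medium wells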
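IDH1KD HT-1080 cells, 750/well, RPMI + 5% FBS; compound pinned after 2 h settling; 48 h, 37 °C; CellTiter-Glo luminescence; % activity normalised to DMSO and no-cell wells; curves fitted, classed by r2 and efficacy.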
IL-1B inflam inh: blocks inflammasome-driven IL-1 beta release | THP-1 LPS/ATP IL-1B secretion, AlphaLISA, 16 h; hits give low values | activity change, % at 57.5 µM | actives 4.7% (n = 360,000) | AID 743279; in the data active = activity change below about -50%; inconclusive = mostly about -30% to -49%
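THP-1 cells pretreated 1 hr with compounds (up to 57.5 uM final), then stimulated with LPS (250 ng/mL final) plus ATP (1.25 mM final); secreted IL-1B measured by AlphaLISA after 16 hr, decreased signal indicating inhibition.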
Numbers without * were called inactive; i = inactive; ? = inconclusive; · = no result given; ! = not active in a repeat; [ ] = another dose, or the depositor's remark. This is a sample that favours compounds with a hit; in the whole collection about 8.8% have one here. Unless noted, calls come from the whole dose curve; as a rule, active = well fitted curve in the direction sought with a large enough effect; inconclusive = small, poorly fitted or top-dose-only effect, or another doubt; inactive = no such curve, though single readings can be large; an effect the other way counts as inactive or inconclusive. Unless noted, % is set by controls: 0 for no effect and ±100 for the full control effect.

SMILES	KB-V1 MDR tox	HT1080NT lethal	KB-3-1 tox	HT1080 IDH1KD tx	IL-1B inflam inh
Nc1nc2ccc(Cl)cc2cc1C(=O)NCCc1c[nH]c2ccccc12	i	?	9.2µM*	?	-14
Cc1c(NC(=O)c2cccc(-c3cc4ccccc4oc3=O)c2)cccc1-c1nc2ncccc2o1	i	-24%	i	-24%	31
Clc1cccc(Cl)c1Cn1cnc2c(NCc3ccco3)ncnc21	3.5µM*	?	?	-16%	10
COc1ccc(CC(N)c2csc(Nc3nccc(C(F)(F)F)n3)n2)cc1 (stereo not given)	i	?	i	?	-56*
Nc1[nH]c(C(=O)c2ccccc2)c(-c2ccncc2)c1C(=O)NC1CC1	i	1%	i	?	-15
CC(N)c1csc(Nc2ccc(C(=O)c3ccccc3)cc2)n1 (stereo not given)	i	?	i	-29%	-52*
CCCCNC(=O)C(CC)Sc1nc2sc(C(=O)OC)c(C)c2c(=O)n1N (stereo not given)	4.6µM*	-2%	i	?	4
O=C(Nc1ccc(C(=O)N2CCCCC2)cc1)c1ccccc1Br	i	12%	i	5%	-6
CC(C)Cc1cc(C(=O)N2N=C(C(F)F)CC2(O)C(F)F)c2ccccc2n1 (stereo not given)	i	-10%	i	-8%	-1
CCOC(=O)CSc1nc(C(C)C)nc2ccccc12	i	0%	i	14%	24
CCOc1ccccc1NC(=O)c1ccccc1N(C)S(=O)(=O)c1ccc(C)cc1	12µM*	-7%	?	-16%	-25
Cc1nc(-c2cccnc2)sc1C(=O)Nc1ccc(F)cc1F	i	0%	i	-1%	50
O=C(Nc1ccc(N2CCOCC2)c(Cl)c1)c1cc2ccccc2o1	?	?	?	?	-78*
O=C(O)c1nn(CCOc2cccc(Br)c2)c(=O)c2ccccc12	i	3%	i	-12%	13
CCCCNC(=O)O[C@@H]1C[C@@H]2CCN3C(=O)CCC[C@H]([C@H]1CC)[C@H]23	21µM*!	15%	i	13%	9
COc1ccc(/C=C/C(=O)NCc2c(C)nn(C)c2C)cc1COc1ccc(Br)cc1	i	-19%	i	?	-29
O=C(NCc1cn(-c2ccccc2)nc1-c1ccc(F)cc1)c1cccc([N+](=O)[O-])c1	?	-10%	i	-5%	-75*
CCOc1ccc2c(c1)C(C)=CC(C)(C)N2S(=O)(=O)c1ccc(F)cc1	?	?	7.3µM*	?	143
CCOc1ccc(C(=O)Nc2ccc(S(=O)(=O)N3C[C@@H]4C[C@@H](C3)c3cccc(=O)n3C4)cc2)cc1	i	?	i	23µM*	29
CC(C)OCCCNc1ncnc2c1cnn2-c1ccccc1	15µM*	0%	i	14%	-12
COc1ccc(CCNC(=O)Nc2nc(C(N)Cc3ccccc3)cs2)cc1OC (stereo not given)	i	?	i	?	?
CC(C)CCOP(=O)(c1ccc(N(C)C)cc1)C(O)c1ccc(C(C)C)cc1 (stereo not given)	?	-27%	i	-11%	-58*
CN(C)CCNc1ccc(-c2nn(C)c(=O)c3ccccc23)cc1[N+](=O)[O-]	23µM*	-2%	?	15%	-4
COc1ccccc1NC(=O)CSc1nc2ccccc2c2nc(-c3ccccc3)nn12	i	·	i	·	·
CCC(=O)C(C#N)(c1ccc(OC)c(OC)c1)C(C)C (stereo not given)	i	10%	i	15%	13
SMILES	KB-V1 MDR tox	HT1080NT lethal	KB-3-1 tox	HT1080 IDH1KD tx	IL-1B inflam inh
Cn1nc(C(F)(F)F)c(-c2ccc(F)cc2)c1NC(=O)c1ccco1	i	-6%	i	-14%	21
Cc1cccc(OCCSc2nnc(-c3ccoc3C)n2C)c1	18µM*	6%	i	13%	-1
COC(=O)C(Cc1ccccc1)NC(=O)CC(C)CC(=O)Nc1ccc(C)cc1 (stereo not given)	i	3%	i	7%	29
COc1ccc(N2C(c3cc(OC)cc(OC)c3)=Cc3ccccc3C2CC(C)=O)cc1 (stereo not given)	i	-24%	23µM*	-28%	32
COc1ccc(C)cc1Nc1nc2c(S(=O)(=O)c3cccc(Cl)c3)nnn2c2ccsc12	i	·	i	·	·
CN1CCN(c2nnc(-c3ccc(F)cc3)c3ccccc23)CC1	?	0%	i	-14%	-30
COc1ccc(Cl)cc1NC(=O)CN1Cc2ccccc2C1=O	5.2µM*	·	?	·	·
Clc1nc(-c2ccccn2)nc2scc(-c3ccccc3)c12	12µM*	?	?	?	-60*
COc1ccc(-c2ccc(C(=O)Nc3cccc(NS(C)(=O)=O)c3)c3occc23)c(C)c1	?	?	?	?	-10
Cc1ccc(C(=O)N/C(=C\c2ccc(-c3ccc(Br)cc3)o2)C(=O)NCCCN(C)C)cc1	?	?	5.8µM*	23µM*	-77*
Cc1cc(/C=C(\C#N)C(=O)Nc2ccccc2)c(C)n1-c1ccc(C(=O)O)cc1	i	1%	i	-2%	?
Cc1ccc(NC(=O)Cn2ccsc2=N)cc1S(=O)(=O)N(C)C	i	4%	i	9%	30
CCc1ccc(OCC(O)CN2CCN(c3ccccc3)CC2)cc1 (stereo not given)	?	-4%	i	-17%	9
Cc1ccc(C2=NN=C(NC(=O)C(F)(F)F)SC2)cc1	i	-30%	i	-10%	-82*
Cc1nonc1C1CCCN1C(=O)c1cc(COc2ccc(F)cc2Cl)on1 (stereo not given)	i	0%	i	-1%	-24
Cn1c(-c2c(N)n(CCc3ccccc3)c3nc4ccccc4nc23)nc2ccccc21	15µM*	-1%[9.24 µM]	?	?	-8
O=C(CCCn1c(=O)c2ccccc2n(Cc2ccccc2)c1=O)NCc1ccco1	?	?	?	?	-8
Cc1ccc(CCc2nnc(SCC(=O)Nc3cc(Cl)ccc3Cl)n2-c2ccccc2)o1	15µM*	-2%	i	-20%	-10
Cc1ccc2c(c1)Cc1c(nc(-c3ccc(Cl)cc3)nc1SCC(=O)N1CCCCC1)O2	i	·	i	·	·
CC1C(=O)N(Cc2cn(CC3CCCCC3)nn2)CCS(=O)(=O)N1Cc1ccc(-c2ccc(Cl)cc2)cc1 (stereo not given)	18µM*	?	?	16µM*	-6
O=C(CCC1CCCN(C(=O)c2ccc3[nH]ccc3c2)C1)N1CCN(c2ccccn2)CC1 (stereo not given)	i	-18%	i	-14%	?
